Screening results as filed in PubChem.
Pf growth 48h: inhibits P. falciparum growth in the first generation, 48 h | 5.9% of 310,000 active | P. falciparum luciferase growth in erythrocytes, 48 h | AID 504832 | Potency, µM (titrated, usually from 28.7 µM), without a hit: at the highest dose activity change, negative = inhibition, most hits filed as inhibitors
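A one-generation exposure of luciferase-tagged malaria parasites in RPMI 1640/Albumax erythrocyte culture, 37 C and 5% CO2. Inhibition is inferred from decreased luminescence after adding detection reagent.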
AMA1-RON2 inh: AMA1-RON2 (P. falciparum) interaction inhibition; AlphaScreen AMA1-biotinylated RON2 peptide binding; Potency, µM (highest dose often 58.2 µM), for inactives: at the highest dose activity change, negative = inhibition, actives largely listed as inhibitors; 0.2% of 360,000 active;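 note: 0% = vehicle wells and -100% = peptide control; nearly all actives have a fitted effect of over 45% in size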
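AMA1 (3D7) with his tag at 25 nM final met compounds first, then biotinylated RON2 peptide at 25 nM; detection used donor plus acceptor beads, 10 µg/mL apiece, read by AlphaScreen after 30 min at room temperature.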
AmpC detergent: blocks E. coli AmpC beta-lactamase in detergent assay; Potency, µM (top dose mostly 114 µM), for inactives: top-dose activity change, negative = inhibition, usual class: inhibitors; 0.041% of 370,000 active; AmpC hydrolysis of nitrocefin, absorbance 480 nm, 0.01% Triton; AID 485294;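 note: 0% = no-compound wells and -100% = no-enzyme wells; nearly all actives have a fitted effect of over 25% in size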
Target sequence (P00811 whole entry, looked up): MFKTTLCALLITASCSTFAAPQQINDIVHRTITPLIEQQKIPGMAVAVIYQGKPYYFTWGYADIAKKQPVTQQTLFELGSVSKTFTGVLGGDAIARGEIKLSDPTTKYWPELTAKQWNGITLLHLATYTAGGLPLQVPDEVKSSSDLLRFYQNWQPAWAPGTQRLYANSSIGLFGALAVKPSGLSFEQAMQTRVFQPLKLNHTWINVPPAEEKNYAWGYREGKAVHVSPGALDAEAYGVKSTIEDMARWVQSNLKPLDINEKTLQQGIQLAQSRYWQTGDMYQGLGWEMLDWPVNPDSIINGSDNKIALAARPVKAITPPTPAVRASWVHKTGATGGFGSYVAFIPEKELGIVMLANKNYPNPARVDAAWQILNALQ
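20 mM phosphate pH 7.0 + 0.01% (detergent screen) or 0.0001% Triton X-100; 5.3 nM AmpC reagent; cpd preinc 15 min RT; nitrocefin (800 uM stock) to start; A480 q20 s × 4 min; Activity was normalised to no-enzyme and no-compound control wells.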
AmpC no deterg: AmpC beta-lactamase inhibition without detergent; AmpC nitrocefin hydrolysis, absorbance 480 nm, 0.0001% Triton; P00811; Potency, µM (highest dose often 57.1 µM), for the others: at the top dose activity change, negative = inhibition, usual class: inhibitors; 0.52% of 330,000 active; AID 485341;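 note: plate controls were no compound for no effect and no enzyme for full effect; nearly all actives have a fitted effect of over 20% in size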
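20 mM phosphate pH 7.0 + 0.01% (detergent screen) or 0.0001% Triton X-100; 5.3 nM AmpC reagent; cpd preinc 15 min RT; nitrocefin (800 uM stock) to start; A480 q20 s × 4 min; Activity was normalised to no-enzyme and no-compound control wells.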
HCV inh: blocks hepatitis C virus. Huh7.5.1 HCVcc-Cre infection, luciferase reporter, 44 h. Potency, µM (series often up to 41.8 µM), inactives show top-dose activity change, negative = inhibition, hits mostly inhibitors. 3.4% of 340,000 active
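Whole-lifecycle infectious HCVcc-Cre system; cells 1,000/well, compound then virus (~0.5 moi) added 4 h after plating, 44 h culture. Luciferase read 15 sec following 15 min substrate incubation, room temp.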
Pf growth 96h: P. falciparum growth inhibition at 96 hours | P. falciparum luciferase reporter growth, 96 h | AID 504834 | 6.9% of 320,000 active | Potency, µM (highest dose often 28.7 µM), for inactives: at the highest dose activity change, negative = inhibition, hits mostly inhibitors
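Erythrocytes infected with luciferase-expressing P. falciparum were dispensed at 2% hematocrit and 0.05% parasitemia (final), then incubated with compounds 96 hours at 37 C in 5% CO2. Luminescence after detection reagent addition reported growth.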
Numbers without * were called inactive; ? = inconclusive; / = no result shown; [ ] = remark or other dose. This is a sample that favours compounds with a hit; in the whole collection about 11% have one here. Calls come from the whole dose curve; as a rule, active = well fitted curve in the direction sought with a large enough effect; inconclusive = small, poorly fitted or top-dose-only effect, or another doubt; inactive = no such curve, though single readings can be large; an effect the other way counts as inactive or inconclusive. Unless noted, % is set by controls: 0 for no effect and ±100 for the full control effect; potency is the fitted concentration of half-maximal effect.

SMILES	Pf growth 48h	AMA1-RON2 inh	AmpC detergent	AmpC no deterg	HCV inh	Pf growth 96h
COc1ccc(CCNC(=O)c2ccc3c(c2)CCN3S(=O)(=O)c2ccccc2)cc1OC	/	/	-3.0%	/	/	/
COc1ccc(Nc2nc(Nc3ccc(OC)cc3)nc(-n3[nH]c(=O)c(C)c3C)n2)cc1	2.62µM*	6.2%	1.1%	35.9%	10µM*	/
COc1ccc(Cl)cc1N(CC(=O)NCCSc1ccccn1)S(=O)(=O)c1ccccc1	-17.3%	-2.7%	?	35.9%	1.6%	1.65µM*
COc1ccc(CCNC(=O)c2ccc(OCc3c(C)noc3C)cc2)cc1OC	9.28µM*	14.2%	-6.1%	15.3%	?	?
Cc1ccc(C(C(=O)NC2CCCCC2)N(Cc2ccco2)C(=O)Cn2cnc3ccccc32)cc1 (stereo not drawn)	11.7µM*	-14.8%	2.8%	81.2%	-5.0%	-7.8%
COCc1ccc(CN2CCCC(C(=O)c3sccc3C)C2)o1 (stereo not drawn)	14.4%	18.8%	-5.3%	4.5%	-23.7%	14.7µM*
COc1ccc(-c2nc3sc(CCNC(=O)c4cc(OC)c(OC)c(OC)c4)c(C)n3n2)cc1	/	/	5.6%	/	/	/
CCN1CCN(C(=O)c2ccc3c(c2)N(Cc2ccccc2)C(=O)c2ccccc2S3=O)CC1 (stereo not drawn)	?	9.7%	-6.3%	98.0%	-13.3%	?
CCOC(=O)c1c(NC(C)=O)c2c3c(sc2n1Cc1nc(-c2ccccc2Cl)oc1C)CCCC3	/	/	-9.6%	/	/	/
O=C(/C=C/c1ccncc1)c1cc(Cl)ccc1O	?	-4.7%	1.5%	-1.6%	9.7%	9.28µM*
COc1ccc(-c2cc(C(=O)N3CCCCC3)c3ccccc3n2)cc1	5.5%	-5.1%	?	36.6%	-24.0%	-84.2%
CCC(CC)c1nnc(NC(=O)CSCc2c(C)noc2C)s1	/	0.0%	/	/	/	/
CCOC(=O)c1ccccc1NC(=O)Cn1ncc2c([nH]c3ccccc32)c1=O	/	/	15.6%	/	/	/
CCC(C)N(CCNC(=O)c1ccc2c(c1)NC(=O)c1ccccc1S2)C1CCCCC1 (stereo not drawn)	1.85µM*	0.0%	-2.0%	-6.0%	22.4µM*	?
COC(=O)C1=C(c2cccc(C#N)c2)C[C@@H]2CC[C@H]1N2C(=O)NCc1ccc(F)cc1	?	0.5%	7.1%	-8.8%	28.4%	-8.4%
Cc1ccc(N(C(=O)COc2ccccc2C)S(=O)(=O)c2ccc(Cl)cc2)cc1	/	/	19.0%	/	/	/
COc1ccc2[nH]c(=O)c(CN(CC3CCCO3)S(=O)(=O)c3ccccc3)cc2c1 (stereo not drawn)	0.5%	-10.0%	-6.2%	30.0%	?	1.65µM*
Cc1ccc(NC(=O)Nc2nnc(SCC(=O)N3CCC(C)CC3)s2)cc1	/	/	-2.4%	/	/	/
CCN(CC)CCSc1nnc2c3cc(C)ccc3n(Cc3ccccc3)c2n1	?	-17.6%	1.1%	39.5%	12.6µM*	?
O=C(CC(Cc1ccccc1)C(=O)O)Nc1ccc(F)cc1 (stereo not drawn)	-16.1%	0.0%	3.0%	-15.2%	?	2.33µM*
COC(=O)C1=C(c2cccc(C#N)c2)C[C@@H]2CC[C@H]1N2C(=O)NCc1cccc2ccccc12	8.28µM*	-0.5%	-2.1%	-5.7%	?	?
Cc1ccc(NC(=O)c2cc(C)n(-c3cccc(C)c3)c2C)cc1	14.9%	?	1.7%	15.8µM*	?	-87.1%
Cc1noc(C)c1COc1ccc(C(=O)Nc2ccccn2)cc1	12.1%	-7.7%	-11.9%	-20.6%	-3.6%	?
Cc1nn(C2CCS(=O)(=O)C2)c(Cl)c1/C=C/C(=O)OCC(=O)c1cc(C)n(-c2ccc(F)cc2)c1C (stereo not drawn)	14.7µM*	-22.0%	-7.3%	1.8%	3.98µM*	?
Cc1ccc(NC(=O)C2CCCN(c3nnc(C)c4c(C)n(-c5ccccc5)nc34)C2)cc1Cl (stereo not drawn)	/	/	-2.5%	/	/	/
SMILES	Pf growth 48h	AMA1-RON2 inh	AmpC detergent	AmpC no deterg	HCV inh	Pf growth 96h
O=C(O)C(Cc1ccccc1)Nc1ccc([N+](=O)[O-])cc1[N+](=O)[O-] (stereo not drawn)	?	-0.5%	-14.9%	-27.8%	1.8%	6.57µM*
COc1cc(-c2nnc(SCC3(c4ccccc4)OCCO3)o2)cc(OC)c1OC	13.1µM*	3.5%	-4.3%	137.7%	?	5.22µM*
COCC(=O)Nc1cc(Cl)ccc1C	1.8%	0.7%	-4.7%	-14.7%	-2.6%	?
CCOc1cc(N2CCCC2)ccc1[N+](=O)[O-]	9.5%	-8.8%	-6.5%	-2.5%	?	6.57µM*
Cc1oc(-c2ccccc2Cl)nc1CN1CCCCC1c1cccnc1 (stereo not drawn)	11.7µM*	4.8%	5.3%	62.7%	-16.2%	?
COc1ccc(S(=O)(=O)N(C)C)cc1NCC(=O)Nc1cccc(C#N)c1	?	-9.8%	-1.8%	-19.7%	-26.5%	11.7µM*
Cc1ccc(S(=O)(=O)NC(=NC2CCCCC2)c2ccc(F)cc2)cc1	0.4%	-6.4%	-5.8%	-10.6%	-2.8%	12.0%
COc1ccc(NC(=O)c2cc(C)no2)cc1OC	-4.4%	-10.5%	0.5%	-12.3%	-10.6%	?
COc1ccc(OC)c(C2NC(=O)NC(C)=C2C(=O)Nc2ccc(F)cc2)c1 (stereo not drawn)	/	/	-7.3%	/	/	/
CC(=O)N(C1=C(Cl)C(=O)c2ccccc2C1=O)C1CCCCC1	?	-20.0%	-5.2%	-8.0%	7.94µM*	?
CCN(CCCNC(=O)c1cc2c(=O)n(C)c3ccccc3c2s1)Cc1ccccc1	/	/	5.9%	/	/	/
Cc1nn(CC(=O)NCc2cccc(Br)c2)c(=O)c2c1sc1ccccc12	/	/	19.7%	/	/	/
CC(C)C(C(=O)NCc1ccco1)N(Cc1ccco1)C(=O)CNS(=O)(=O)c1ccccc1 (stereo not drawn)	-10.0%	7.7%	5.9%	-7.0%	-14.7%	-0.1%
COc1ccc(CCN2C(=S)N(C)C(=O)C2CC(=O)Nc2ccc(F)cc2)cc1 (stereo not drawn)	?	-21.2%	-4.9%	0.7%	-17.8%	13.1µM*
